The results in this text go back to PubChem BioAssay (EPA / NIEHS).

Structures are written as SMILES. Activity calls are given as the source filed them. How the source made its calls: active means hit-call score of the fitted dose curve at least 0.9, where 1 is the maximum; inactive means score below 0.9.

Experiment [1] can be described thus: ATG_CRE_CIS: Attagene CIS-FACTORIAL HepG2 Assay for human cAMP Responsive Element (CRE) binding protein 3 (AID 2282926). Particulars: HepG2 CRE cis-reporter, Attagene multiplexed mRNA; actives raise or lower the signal. In outline: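 Endogenous transcription factor activity read via CRE-regulated reporter transcripts in transfected HepG2 cells. After 24 h exposure, RNA was reverse-transcribed, amplified, fluorescently labelled and sized by capillary electrophoresis; gain or loss fitted against DMSO.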

Experiment [2] concerns the target CCAAT/enhancer-binding protein beta (Homo sapiens) (UniProt P17676). Nature of the experiment: ATG_C_EBP_CIS: Attagene CIS-FACTORIAL HepG2 Assay for human CCAAT/Enhancer Binding Protein (C/EBP) beta (AID 2282927). Particulars: HepG2 Attagene cis-factorial transcription factor reporter; actives raise or lower the signal. In short, it runs like this:
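HepG2, transient MRTU transfection, 24 h treatment. RT-PCR plus CE fluorescence; DMSO negative control, bidirectional fit.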

Experiment [3] is described as follows: ATG_CMV_CIS: Attagene CIS-FACTORIAL HepG2 Assay for human CMV (Internal Marker) (AID 2282928).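 Further: endpoint acts as a background internal control marker rather than a target.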 Particulars: HepG2 CMV promoter reporter, transcription factor profiling; actives raise or lower the signal. In short, it runs like this:
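Reporter transcripts from transfected HepG2 cells are isolated after 24 h of chemical dosing, reverse-transcribed and amplified. Fragments labeled with 6-FAM are cut with HpaI and quantified by capillary electrophoresis; DMSO defines baseline.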

Experiment [4] can be described thus: ATG_DR4_LXR_CIS: Attagene CIS-FACTORIAL HepG2 Assay for human Liver X Receptor (LXR), DR4 submotif (AID 2282929). The following applies: HepG2 Attagene DR4 cis-reporter, mRNA transcription; actives raise or lower the signal. In outline: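 Transiently transfected HepG2 liver cells; cis-regulated reporters; 24 h dosing. RT-PCR plus CE read-out of reporter mRNA. DMSO baseline, bidirectional curve fitting.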

The target of experiment [5] is Aryl hydrocarbon receptor (Homo sapiens) (UniProt P35869). Nature of the experiment: ATG_Ahr_CIS: Attagene CIS-FACTORIAL HepG2 Assay for human Aryl Hydrocarbon Receptor (Ahr) (AID 2282930). The following applies: HepG2 AhR cis-factorial reporter transcription; actives raise or lower the signal. In short, it runs like this:
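Endogenous factor activity is tracked through cis-promoter reporter units transfected into HepG2 cells. Transcript levels at 24 h are read by fluorescent RT-PCR and capillary electrophoresis, with activity in either direction scored relative to DMSO.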

A short description of experiment [6]: ATG_AP_1_CIS: Attagene CIS-FACTORIAL HepG2 Assay for human Activator Protein 1 (AP-1) (AID 2282931). Particulars: HepG2 Attagene cis-factorial AP-1 reporter mRNA; actives raise or lower the signal. In outline:
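We transfected HepG2 cells transiently with a set of cis-regulated reporter transcription units, dosed them for 24 h, and quantified reporter mRNA via RT-PCR and capillary electrophoresis, scoring gain or loss of signal relative to DMSO.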

Experiment [7] is described as follows: ATG_AP_2_CIS: Attagene CIS-FACTORIAL HepG2 Assay for human Activator Protein 2 (AP-2) (AID 2282932). Particulars: HepG2 AP-2 cis-reporter, Attagene transcription factor profiling; actives raise or lower the signal. In short, it runs like this:
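Read-out: fluorescent reporter mRNA via RT-PCR and capillary electrophoresis, 24 h post-dose in transiently transfected HepG2. Endogenous factors drive cis-promoter reporters; gain or loss of signal fitted bidirectionally against DMSO.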

Experiment [8] is described as follows: ATG_BRE_CIS: Attagene CIS-FACTORIAL HepG2 Assay for human Bone Morphogenetic Protein (BMP) Response Element (BRE) (AID 2282933). Particulars: HepG2 BMP response element reporter, Attagene transcription factor profiling; actives raise or lower the signal. In short, it runs like this: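 Transient MRTU transfection of human HepG2 liver cells; 24 h compound treatment; total RNA isolated, reverse-transcribed, PCR-amplified, 6-FAM labelled, HpaI-cut, capillary electrophoresis. DMSO = negative control/baseline, bidirectional fit.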

Experiment [9] deals with Transcription factor E2F1 (Homo sapiens) (UniProt Q01094). Nature of the experiment: ATG_E2F_CIS: Attagene CIS-FACTORIAL HepG2 Assay for human E2F Transcription Factor 1 (AID 2282935). The following applies: HepG2 Attagene cis-reporter, E2F reporter RNA transcripts; actives raise or lower the signal. In outline:
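Transient MRTU transfection of HepG2; 24 h compound exposure; RNA → oligo(dT) RT → PCR → FAM label → HpaI cut → CE fluorescence. Gain/loss of signal fit against DMSO.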

Experiment [10] can be described thus: ATG_E_Box_CIS: Attagene CIS-FACTORIAL HepG2 Assay for human Enhancer Box (E-box) (AID 2282936). Particulars: HepG2 E-box cis-reporter transcription, actives raise or lower the signal. In outline:
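Transiently transfected HepG2, endogenous TF-driven reporters, 24 h dosing. Readout: RT-PCR plus capillary electrophoresis of fluorescent reporter fragments. Gain or loss of signal fitted bidirectionally against DMSO baseline.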

Experiment [11] is described as follows: ATG_M_61_CIS: Attagene CIS-FACTORIAL HepG2 Assay for M61 Transcription Factor (Internal Marker) (AID 2282937). The following applies: HepG2 Attagene CIS-FACTORIAL M61 internal marker reporter; actives raise or lower the signal. In outline: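 Multiplexed reporter mRNA assay, HepG2 human hepatoma cells, 24 h treatment. Signal: FAM-labelled, HpaI-digested RT-PCR fragments by CE. Fit: bidirectional, baseline DMSO.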

Experiment [12] is described as follows: ATG_EGR_CIS: Attagene CIS-FACTORIAL HepG2 Assay for human Early Growth Response 1 (EGR1) (AID 2282938). Particulars: HepG2 Attagene CIS-FACTORIAL EGR reporter mRNA; actives raise or lower the signal. In short, it runs like this: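 Multiplexed cis-reporter system in human hepatoma HepG2 cells, transiently transfected. Cells are dosed for 24 h; reporter transcripts are amplified, fluorescently tagged and sized by capillary electrophoresis, with DMSO as negative control.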

A short description of experiment [13]: ATG_M_19_CIS: Attagene CIS-FACTORIAL HepG2 Assay for M19 Transcription Factor (Internal Marker) (AID 2282939). The following applies: HepG2 Attagene CIS-FACTORIAL M19 internal marker reporter; actives raise or lower the signal. In short, it runs like this: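 Transfect HepG2 with MRTU reporter library → dose chemical, 24 h → isolate total RNA, reverse-transcribe with oligo(dT) → PCR, 6-FAM label, HpaI cut (2 h, 37 C) → capillary electrophoresis. Bidirectional fit vs DMSO.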

Experiment [14] is described as follows: ATG_ERE_CIS: Attagene CIS-FACTORIAL HepG2 Assay for Estrogen Response Element (ERE) (AID 2282940). Particulars: HepG2 ERE cis-reporter, Attagene RNA transcript; actives raise or lower the signal. In outline:
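Transient MRTU transfection of human HepG2; cis-element promoters; 24 h dosing; total RNA → RT (oligo dT) → PCR → 6-FAM primer extension → HpaI digest → CE fluorescence. Bidirectional fit, DMSO baseline.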

A short description of experiment [15]: ATG_Ets_CIS: Attagene CIS-FACTORIAL HepG2 Assay for human Erythroblast Transformation Specific (ETS) (AID 2282941). The following applies: HepG2 ETS cis-reporter transcription, actives raise or lower the signal. In outline:
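Bidirectional fit versus DMSO of reporter mRNA signal, detected by RT-PCR and capillary electrophoresis in HepG2 cells transiently transfected with cis-element reporters and dosed 24 h.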

The target of experiment [16] is Hepatocyte nuclear factor 3-beta (Homo sapiens) (UniProt Q9Y261). Description: ATG_FoxA2_CIS: Attagene CIS-FACTORIAL HepG2 Assay for human Forkhead box A2 (FOXA2) (AID 2282942). Particulars: HepG2 cis-reporter transcription factor activity, 24 h; actives raise or lower the signal. In short, it runs like this: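 Multiplexed cis-element reporter assay in transiently transfected HepG2. Twenty-four hours post-dosing, RNA was reverse-transcribed, amplified, FAM-labelled, HpaI-digested and separated by CE. Activity gain or loss relative to DMSO.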
Chain of Hepatocyte nuclear factor 3-beta (Homo sapiens) (Q9Y261 whole entry, looked up): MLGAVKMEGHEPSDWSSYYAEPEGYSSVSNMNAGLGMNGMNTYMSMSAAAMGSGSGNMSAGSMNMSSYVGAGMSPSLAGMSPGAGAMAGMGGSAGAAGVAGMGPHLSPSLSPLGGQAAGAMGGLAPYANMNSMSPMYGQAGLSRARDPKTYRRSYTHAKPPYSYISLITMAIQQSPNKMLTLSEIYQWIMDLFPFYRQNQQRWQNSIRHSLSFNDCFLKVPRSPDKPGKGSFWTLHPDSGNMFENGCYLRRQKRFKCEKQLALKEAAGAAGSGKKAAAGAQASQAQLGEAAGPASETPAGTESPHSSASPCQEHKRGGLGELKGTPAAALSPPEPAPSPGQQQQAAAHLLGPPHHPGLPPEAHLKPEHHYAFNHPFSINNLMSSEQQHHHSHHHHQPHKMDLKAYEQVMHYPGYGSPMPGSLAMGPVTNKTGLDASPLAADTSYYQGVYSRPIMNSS

Experiment [17] can be described thus: ATG_FoxO_CIS: Attagene CIS-FACTORIAL HepG2 Assay for human Forkhead box O (FoxO) (AID 2282943). Particulars: HepG2 Attagene cis-reporter, FoxO element, mRNA; actives raise or lower the signal. In outline: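 Transfected HepG2 reporter cells exposed to test chemical for 24 h; reporter RNA measured by reverse transcription, PCR and fluorescent capillary electrophoresis; curves fitted for increases and decreases against DMSO.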

Experiment [18] can be described thus: ATG_GATA_CIS: Attagene CIS-FACTORIAL HepG2 Assay for human GATA Binding Protein (AID 2282944). Particulars: HepG2 GATA cis-element reporter, Attagene multiplex mRNA; actives raise or lower the signal. In outline:
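Transient MRTU transfection, HepG2, 24 h compound exposure. Total RNA → oligo(dT) RT → PCR → 6-FAM primer extension → HpaI cut → CE. Bidirectional fit vs DMSO.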

The nature of experiment [19]: ATG_GLI_CIS: Attagene CIS-FACTORIAL HepG2 Assay for human Zinc Finger Protein GLI1 (AID 2282945). The following applies: HepG2, Attagene cis-factorial reporter mRNA, GLI element; actives raise or lower the signal. In short, it runs like this: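 Transiently transfected HepG2 cells report endogenous transcription factor activity via cis-element-driven reporter units. After 24 h compound exposure, reporter mRNA was measured by RT-PCR with capillary electrophoresis; bidirectional fitting against DMSO baseline.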

The target in experiment [20] is Retinoic acid receptor alpha (Homo sapiens) (UniProt P10276). Description: ATG_DR5_RAR_CIS: Attagene CIS-FACTORIAL HepG2 Assay for human Retinoic Acid Receptor Alpha (RARE), DR5 submotif (AID 2282934). The following applies: HepG2 Attagene cis-factorial RARE DR5 reporter, mRNA; actives raise or lower the signal. In short, it runs like this: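 After 24 h of chemical exposure, transiently transfected HepG2 cells were lysed for total RNA; the DR5-regulated reporter transcript was quantified via RT-PCR and capillary electrophoresis, with activity fitted bidirectionally against DMSO.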
Chain of Retinoic acid receptor alpha (Homo sapiens) (P10276 whole entry, looked up): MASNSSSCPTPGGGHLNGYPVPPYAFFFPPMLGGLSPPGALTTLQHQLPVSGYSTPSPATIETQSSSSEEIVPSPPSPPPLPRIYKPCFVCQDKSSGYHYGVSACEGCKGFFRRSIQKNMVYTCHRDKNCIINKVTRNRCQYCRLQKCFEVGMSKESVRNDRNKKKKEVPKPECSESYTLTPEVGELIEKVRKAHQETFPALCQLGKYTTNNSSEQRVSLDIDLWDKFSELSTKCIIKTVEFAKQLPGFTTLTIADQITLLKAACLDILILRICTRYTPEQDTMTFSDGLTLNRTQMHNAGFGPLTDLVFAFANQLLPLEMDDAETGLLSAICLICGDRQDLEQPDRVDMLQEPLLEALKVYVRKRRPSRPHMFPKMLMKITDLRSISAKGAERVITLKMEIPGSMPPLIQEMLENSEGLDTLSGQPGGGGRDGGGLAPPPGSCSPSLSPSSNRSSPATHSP

Chain of Aryl hydrocarbon receptor (Homo sapiens) (P35869 whole entry, looked up): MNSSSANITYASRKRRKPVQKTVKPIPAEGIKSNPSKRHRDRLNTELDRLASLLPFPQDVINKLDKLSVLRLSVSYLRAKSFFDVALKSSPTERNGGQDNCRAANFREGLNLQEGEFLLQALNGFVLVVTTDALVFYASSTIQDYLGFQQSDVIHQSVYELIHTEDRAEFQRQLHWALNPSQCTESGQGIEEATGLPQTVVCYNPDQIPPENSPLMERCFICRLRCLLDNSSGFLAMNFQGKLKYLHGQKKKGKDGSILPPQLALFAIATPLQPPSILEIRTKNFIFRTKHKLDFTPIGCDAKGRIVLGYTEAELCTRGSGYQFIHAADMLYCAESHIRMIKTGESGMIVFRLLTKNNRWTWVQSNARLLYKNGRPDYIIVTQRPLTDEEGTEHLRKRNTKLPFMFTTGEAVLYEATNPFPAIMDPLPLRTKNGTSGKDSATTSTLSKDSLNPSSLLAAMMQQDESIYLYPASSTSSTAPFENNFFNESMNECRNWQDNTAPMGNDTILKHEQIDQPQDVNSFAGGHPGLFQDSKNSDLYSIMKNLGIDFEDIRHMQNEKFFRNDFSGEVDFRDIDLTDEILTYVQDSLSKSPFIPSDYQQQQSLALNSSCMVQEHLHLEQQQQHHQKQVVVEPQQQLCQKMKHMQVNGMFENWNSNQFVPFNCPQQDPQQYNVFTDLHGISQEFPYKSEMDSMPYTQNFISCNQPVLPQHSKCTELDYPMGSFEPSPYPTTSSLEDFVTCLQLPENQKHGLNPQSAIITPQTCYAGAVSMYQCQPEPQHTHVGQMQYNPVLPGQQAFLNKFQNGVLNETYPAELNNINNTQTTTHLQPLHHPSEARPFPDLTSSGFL
Chain of Transcription factor E2F1 (Homo sapiens) (Q01094 whole entry, looked up): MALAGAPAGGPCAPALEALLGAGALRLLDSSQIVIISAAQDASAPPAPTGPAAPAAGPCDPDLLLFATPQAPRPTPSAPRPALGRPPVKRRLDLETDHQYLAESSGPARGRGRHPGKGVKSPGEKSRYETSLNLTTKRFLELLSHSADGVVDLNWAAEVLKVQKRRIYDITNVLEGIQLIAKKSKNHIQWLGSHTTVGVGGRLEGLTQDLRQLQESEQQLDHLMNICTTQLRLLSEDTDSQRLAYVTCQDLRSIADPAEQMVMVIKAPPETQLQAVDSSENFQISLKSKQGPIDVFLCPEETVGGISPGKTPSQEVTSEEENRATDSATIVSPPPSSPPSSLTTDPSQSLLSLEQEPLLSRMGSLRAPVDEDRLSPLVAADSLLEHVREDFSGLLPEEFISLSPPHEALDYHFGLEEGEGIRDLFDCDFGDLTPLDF
Chain of CCAAT/enhancer-binding protein beta (Homo sapiens) (P17676 whole entry, looked up): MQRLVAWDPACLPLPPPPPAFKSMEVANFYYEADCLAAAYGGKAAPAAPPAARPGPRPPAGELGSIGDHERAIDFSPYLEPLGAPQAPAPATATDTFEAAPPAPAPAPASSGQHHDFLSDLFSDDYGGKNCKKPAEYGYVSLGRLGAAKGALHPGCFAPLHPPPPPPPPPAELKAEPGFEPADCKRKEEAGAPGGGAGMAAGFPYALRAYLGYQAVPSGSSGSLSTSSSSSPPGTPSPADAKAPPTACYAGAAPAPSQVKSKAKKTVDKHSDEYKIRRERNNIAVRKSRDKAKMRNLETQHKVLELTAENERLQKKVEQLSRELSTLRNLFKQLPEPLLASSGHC

Regarding `CCCCCCCCCOC(C)=O`, the molecule was called inactive in experiment [1], in [2], in [3], in [4], in experiment [5] and in [6]. Besides, the outcome in [7], in experiment [8], in experiment [9], in experiment [10], in experiment [11] and in experiment [12] was inactive. The molecule was called inactive in experiment [13], in experiment [14], in experiment [15], in [16], in experiment [17] and in [18]. Moreover, the molecule was classed as inactive in experiment [19].

For `O=C(O)CCCCCCCC(=O)O`, the call in experiment [1], in [2], in [3], in [4], in [5] and in experiment [6] was inactive. Moreover, the result in experiment [7], in [8], in [20], in experiment [9], in [10] and in [11] was inactive. Further, the result in experiment [12], in [13], in experiment [15], in [16], in [17] and in [18] was inactive. Besides, the call in experiment [19] was inactive.

One may read the AC50 as the concentration at which the activity in the assay is half-maximal. `Clc1nc(C(Cl)(Cl)Cl)c(Cl)c(Cl)c1Cl`: the molecule was classed as inactive in experiment [1], in experiment [2], in experiment [7], in [8], in [10] and in experiment [11]. In addition, the molecule was classed as inactive in experiment [12], in [13], in experiment [14], in experiment [16] and in [17]. In addition, the AC50 in experiment [3] was 24.9 µM (active); in [4], 18 µM (active); in experiment [5] it was 12.6 µM (active); in experiment [6] it was 28.8 µM (active); in experiment [9] it was 22.6 µM (active); in experiment [15], 54.2 µM (active). For the same molecule, the AC50 in experiment [18] is 58.8 µM (active); in experiment [19] it was 55.8 µM (active).

Consider `O=c1[nH]c(=O)n([C@H]2CCCO2)cc1F`, for which the result in experiment [1], in [2], in [3], in [4], in experiment [5] and in [6] was inactive. The outcome in [7], in [8], in experiment [20], in [9], in experiment [10] and in [11] was inactive. Also, the result in [12], in experiment [15], in experiment [16], in experiment [17], in experiment [18] and in experiment [19] was inactive.

As to `CC(C)(N)CO`, the outcome in experiment [1], in [2], in experiment [3], in [4], in experiment [5] and in [6] was inactive. The call in experiment [7], in experiment [8], in experiment [9], in experiment [10], in [11] and in experiment [12] was inactive. Moreover, the call in experiment [13], in experiment [14], in [15], in experiment [16], in experiment [17] and in [18] was inactive.

Take `COCCCOc1ccnc(CS(=O)c2nc3ccccc3[nH]2)c1C` (stereo not given): the call in experiment [1], in [2], in experiment [3], in experiment [4], in experiment [6] and in experiment [7] was inactive. Moreover, the call in [8], in experiment [20], in [9], in experiment [10], in [11] and in experiment [12] was inactive. The call in experiment [13], in [15], in experiment [16], in experiment [17], in [18] and in [19] was inactive. Also, the AC50 in [5] was 14.7 µM (active).

Regarding `O=C(O)c1cccc([N+](=O)[O-])c1`, the outcome in [1], in experiment [2], in experiment [3], in [4], in [5] and in experiment [6] was inactive. In addition, the molecule was called inactive in experiment [7], in [8], in experiment [9], in [10], in experiment [11] and in experiment [12]. The outcome in [13], in [15], in experiment [16], in experiment [17], in [18] and in experiment [19] was inactive.
